# Screens: PubChem BioAssay, National Center for Advancing Translational Sciences (NCATS)
# TDP-43 tox inh = rescues yeast from TDP-43 toxicity; 0.45% of 45,000 active; yeast TDP-43 toxicity rescue, BacTiter-Glo growth, 24 h; Potency, µM (highest dose often 46.1 µM), hits mostly activators; AID 1347073; active = well fitted activation curve with a large enough effect; note: nearly all actives have a fitted effect of over 55% in size
#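 TDP-43-expressing yeast, pregrown in raffinose, seeded at OD600 0.02 in galactose medium with compound for 24 hr at 30 deg C. Growth read by BacTiter-Glo luminescence, so rescue of toxicity appears as activation.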
# Hits are given with their value; i = inactive. This excerpt belongs to a sample that is enriched for hits.
SMILES,TDP-43 tox inh
O=C(Nc1cccc(Cl)c1)c1cnc2sc(N3CCCC3)nn2c1=O,i
N#C/C(=C\c1cccc(Br)c1)C(=O)N1CCCCC1,13µM
COC(=O)c1ccc(NC(=O)Cn2cnc3c2c(=O)n(C)c(=O)n3C)cc1,i
Cc1cc2c(c(SCC(=O)NCc3ccccc3Cl)n1)C(=O)OC2,i
COC(=O)c1cc(OC)c(OC)cc1NC(=O)c1ccc(Br)o1,i
COc1cccc(C(C)(O)c2nc(-c3cncnc3)cs2)c1 (configuration not stated),i
COc1ccc(NC(=O)CC(C)n2ccnc2)cc1 (configuration not stated),i
CC1CCN(CC(C)OC(=O)c2ccco2)CC1 (configuration not stated),i
O=C(COC(=O)c1c2ccccc2cc2ccccc12)NCC(F)(F)F,22.4µM
O=C(NCCc1ccccc1)c1ccc(-c2cccnc2)c2ccoc12,i
Cc1ccccc1NC(=O)Cn1c(=O)n(CCC(=O)NCc2ccc3c(c2)OCO3)c(=O)c2sccc21,i
COc1ccc(C(=O)NNC(=O)c2ccccc2[N+](=O)[O-])cc1,i
CCCCN(C)CCNC(=O)C1CCN(c2nc3ccc(CC)cc3s2)CC1,i
Cc1ccccc1C(=O)N(Cc1sccc1C)C1CCS(=O)(=O)C1 (configuration not stated),i
CN(C)C(=O)c1cn(-c2ccccc2)nc1-c1cccc([N+](=O)[O-])c1,i
CCCC(=O)Nc1cc(-c2nnc3c4ccccc4c(C)nn23)ccc1C,i
CCc1ccc(NC(=O)CN2C(=O)C(c3ccc(C)cc3)=NC23CCCCC3)cc1,i
CCCSc1ncc(Cl)c(C(=O)N2CCN(c3cccc(Cl)c3)CC2)n1,i
COc1ccc(N2CCN(C(=S)NC(=O)c3cccs3)CC2)c([N+](=O)[O-])c1,28.2µM
Cc1ccc(C)c(Cn2c(=O)n(CCCCCC(=O)NCc3ccc4c(c3)OCO4)c(=O)c3sccc32)c1,i
C=CCNC(=O)Nc1ccc2nc(C)sc2c1,i
CCOC(=O)c1c(CC(C)C)csc1NC=O,16µM
O=C(Nc1ccc(N2CCCC2)cc1)c1cccc(-c2cc3ccccc3oc2=O)c1,22µM
Cc1ccc(NCc2cccn2-c2nnc(N3CCC(C(=O)NCc4ccccc4C)CC3)s2)cc1,i
CC(C)c1ccc(/C=C/C(=O)O)cc1,6.31µM
SMILES,TDP-43 tox inh
CCc1nn(CC(=O)NCc2cccc(OC)c2OC)c(=O)c2cc3occc3n12,i
Cc1cc(NC(=O)CSc2nc3ccccc3cc2C#N)no1,i
CN1CCN(/C=C2\SC(=S)NC2=O)CC1,i
Cc1ccc(NC(=O)CCCN2C(=O)COc3ccc(C)cc32)c(Cl)c1,i
CCOC(=O)N1CCC(NC(=O)c2ccc3c(c2)N(Cc2ccccc2)C(=O)c2ccccc2S3(=O)=O)CC1,i
Cc1ccc(NC(=S)N2CCN(C(=O)c3ccccc3)CC2)c(C)c1,i
CCOc1ccc(NCc2cccn2-c2nnc(N3CCC(C(=O)NCCc4ccc(OC)c(OC)c4)CC3)s2)cc1,i
COc1ccc(Cl)cc1NC(=O)CSC1=NN2CCCC(=O)N=C2S1,14µM
O=C(Nc1cccc(Cl)c1)N1Cc2ccccc2Oc2ncccc21,i
Cn1c(=O)c2c(ncn2CCOc2ccc(Br)cc2)n(C)c1=O,11.2µM
CCN(C(=O)Cn1c(=O)oc2cc(S(=O)(=O)N3CCCCCC3)ccc21)c1cccc(C)c1,i
CCOc1ccc(CNC(=O)C2CCN(c3nnc(-n4c(C)ccc4C)s3)CC2)cc1,i
Cc1ccc(C)c(CN2C(=O)c3ccccc3S(=O)(=O)c3ccc(C(=O)N(C)C4CCCCC4)cc32)c1,i
O=C1CC(N2CCN(c3ccccc3)CC2)C(=O)N1Cc1ccc(Cl)cc1 (configuration not stated),i
COc1ccc(OC)c(NC(=O)CSC2=NN3CCCC(=O)N=C3S2)c1,i
CCC(Oc1ccccc1)C(=O)Nc1ccc(O)c(-c2nc3cc(C)ccc3o2)c1 (configuration not stated),i
Cc1cc(OCC(=O)Nc2cc(-c3nc4ccccc4[nH]3)ccc2C)ccc1Cl,i
COc1cccc(C(O)c2nc(-c3ccccc3C)cs2)c1 (configuration not stated),11.2µM
CC(C)C(=O)Nc1nc2ccc(S(C)(=O)=O)cc2s1,i
CC(C)Cc1csc(NC(=O)c2ccc(F)cc2)c1C(=O)O,i
S=C(Nc1ccc(Cl)cc1)c1nc2ccccc2[nH]1,10µM
O=S(=O)(NCc1ccco1)c1ccc2ccccc2c1,11µM
COCCN=c1scc(-c2cc(OC)ccc2OC)n1/N=C/c1c[nH]c2ccccc12,20µM
COc1ccc(C(C)(O)c2nc(-c3csc4ccccc34)cs2)cc1 (configuration not stated),17.8µM
S=C(NCc1ccc(Cl)cc1)Nc1ccccc1,13µM
SMILES,TDP-43 tox inh
COc1ccccc1-c1ccc2c(c1)C(C)(Cc1ccc(Cl)c(Cl)c1)C(=O)N2 (configuration not stated),i
Cc1cc(C)c2oc(-c3ccc(NC(=O)COc4ccccc4C)cc3)nc2c1,i
COc1ccc(-c2cc(C(=O)Oc3cccc(C)c3C)c3ccccc3n2)cc1,i
NC(=O)Cn1c(=O)n(CCCCCC(=O)NCc2ccccc2Cl)c(=O)c2sccc21,i
O=C(NCCC1=CCCCC1)c1ccc2c(c1)N(Cc1ccccc1)C(=O)c1ccccc1S2(=O)=O,i
COc1cccc(NC(=O)COC(=O)CCSc2ccccc2)c1,i
COc1ccc(Cl)cc1NC(=S)NN1CCOCC1,i
Cc1ccc(NC(=O)CN2C(=O)C(c3ccc(C)cc3)=NC23CCCCCC3)cc1,i
N#C/C(=C\c1ccc(N2CCOCC2)o1)C(=O)Nc1ccc(O)cc1,i
O=C1NC(=S)S/C1=C\c1cc2ccccc2nc1N1CCCCC1,6.3µM
COc1cccc(C(=O)N2c3ccc(C)cc3C(C)(c3ccccc3)CC2(C)C)c1 (configuration not stated),i
CCCN1C(=O)S/C(=C/c2ccc(N3CCOCC3)o2)C1=O,i
COc1ccc(C(=O)NC(=S)N2CCCCC2)cc1[N+](=O)[O-],i
CC(O)(c1cccnc1)c1nc(-c2ccc3c(c2)OCO3)cs1 (configuration not stated),i
Cc1ccccc1Nc1nnc(SCC(=O)NCc2cccs2)s1,i
CC1CN(c2oc(-c3ccco3)nc2C#N)CC(C)O1 (configuration not stated),i
Cc1ccc(-n2c(C)cc(/C=N/NC(N)=S)c2C)cc1,14µM
CCc1ccccc1NC(=O)CC1NCCNC1=O (configuration not stated),i
N#Cc1nc(-c2ccc(OCc3ccccc3)cc2)oc1NCc1ccco1,i
COc1cccc(NC(=O)C2CCCN(c3nnc(-n4c(C)ccc4C)s3)C2)c1 (configuration not stated),i
COc1ccc(NC(=O)C2Cc3c(-c4ccco4)ccnc3O2)cc1OC (configuration not stated),i
Cc1ccccc1NC(=O)N1CCc2cc(S(=O)(=O)N3CCC(C)CC3)ccc21,i
C/C(=N\Nc1ccc(Cl)c(C(=O)O)c1)c1cccc2ccccc12,i
O=C(Cc1ccccc1)Nc1ccc(F)cc1,i
COc1cccc(Nc2nnc(-c3cc4ccc(O)cc4oc3=O)s2)c1,i
COc1ccc(-c2onc(C)c2-c2cnn(-c3ccccc3)c2)c(O)c1C,i
COc1cccc(NC(=O)CSc2nc(C)c(Cc3ccccc3)c(=O)[nH]2)c1,i
COc1ccc(C(=O)N(Cc2sccc2C)C2CCS(=O)(=O)C2)cc1Cl (configuration not stated),i
